From PubChem BioAssay
This is a sample that favours compounds with a hit; in the whole collection about 4.1% have one here.
ssDAF12 agonist: activators of S. stercoralis DAF-12 nuclear receptor; HEK293 ssDAF-12/GRIP1 lit1-tk-luc reporter, luminescence; % of 3 µM dafachronic acid response; 370,000 compounds, 1% hits; activation, % at 6.8 µM;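 active = activation above the mean over all tested compounds plus 3 SD, cut at about 0.9% in these data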;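 note: 0% = DMSO-only wells and 100% = 3 µM delta7-dafachronic acid wells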
DAX1 inh-1: DAX1 (NR0B1) inhibition, primary screen; HEK293T StAR-luciferase reporter, SF-1/DAX-1 repression relief; inhibition, % at 6.8 µM; 370,000 compounds, 1.1% hits; AID 652010;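 active = inhibition above the mean over all tested compounds plus 3 SD, cut at about 3.6% in these data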;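 note: 0% = DAX-1 cells with DMSO and 100% = cells lacking DAX-1 with DMSO; higher inhibition means more luminescence from relief of DAX-1 repression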
hcDAF-12 act: H. contortus DAF-12 activation, primary screen; AID 652067; 370,000 compounds, 1.4% hits; HEK293 hcDAF-12 lit1-tk-luc reporter, luminescence; 0% DMSO, 100% Δ7-dafachronic acid; activation, % at 6.8 µM;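 active = activation above the mean of all tested compounds plus 3 SD, cut at about 5.5% in these data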;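 note: 100% = response to 3 µM Δ7-dafachronic acid high control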
DAX1 inh-2: inhibitors of human orphan nuclear receptor DAX1 (NR0B1). P51843. HEK293 Gal4-DAX1 luciferase reporter, luminescence. inhibition, % at 6.75 µM. 340,000 compounds, 0.99% hits. AID 504766;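 active = inhibition above the mean over all tested compounds plus 3 SD, cut at about 4.2% in these data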;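 note: 0% = DAX1-transfected cells with DMSO and 100% = empty-vector control cells with DMSO; inhibition shows as a rise in luminescence from relieved DAX1 repression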
Target sequence (P51843 207-470 limits assumed): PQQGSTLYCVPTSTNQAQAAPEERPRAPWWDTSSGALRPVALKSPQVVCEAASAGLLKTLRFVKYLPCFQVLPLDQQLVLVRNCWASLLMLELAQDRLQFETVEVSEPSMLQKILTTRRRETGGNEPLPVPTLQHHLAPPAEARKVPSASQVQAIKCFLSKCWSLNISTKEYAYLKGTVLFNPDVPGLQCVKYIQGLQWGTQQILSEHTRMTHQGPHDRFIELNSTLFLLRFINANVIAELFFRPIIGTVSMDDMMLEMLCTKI
hgDAF12 agonist: hgDAF-12 agonism, primary luciferase screen | HEK293 GAL4-hgDAF12 UAS-luciferase reporter, agonist luminescence; normalized to butyrate control | activation, % at 6.8 µM | 370,000 compounds, 1.8% hits | AID 687014;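 active = activation above a cutoff set at the mean of all screened compounds plus 3 SD, cut at about 10% in these data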;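 note: 0% = DMSO wells and 100% = sodium butyrate wells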
Active calls of the source: *.

Results for COc1ccc(C(=O)Nc2nc3ccccc3s2)cc1 ?
ssDAF12 agonist: 0; DAX1 inh-1: 1; hcDAF-12 act: 3; DAX1 inh-2: -3; hgDAF12 agonist: 7

How did Cc1ccc(NC(=O)c2ccccc2Cl)c(Cl)c1 do in these assays?
ssDAF12 agonist: 0; DAX1 inh-1: 1; hcDAF-12 act: 1; DAX1 inh-2: 1; hgDAF12 agonist: 11*

How did CSc1nnc(N2C(=O)C(O)=C(C(=O)c3ccc(C)o3)C2c2ccc(C)cc2)s1 (stereo unspecified) do in these assays?
ssDAF12 agonist: 0; DAX1 inh-1: 2; hcDAF-12 act: 5; DAX1 inh-2: 2; hgDAF12 agonist: 11*

What do the screens show for `CC(=O)c1ccc(Nc2ccc(-c3ccccc3C)nn2)cc1`?
ssDAF12 agonist: 0; DAX1 inh-1: 2; hcDAF-12 act: 1; DAX1 inh-2: 2; hgDAF12 agonist: 11*

Results for O=C(Cn1cnc2ccccc21)N/N=C/c1ccccc1 ?
ssDAF12 agonist: 0; DAX1 inh-1: 1; hcDAF-12 act: -1; DAX1 inh-2: 0; hgDAF12 agonist: 3

How did O=S1(=O)C=CCN1Cc1cn(Cc2cccc(C(F)(F)F)c2)nn1 do in these assays?
ssDAF12 agonist: -1; DAX1 inh-1: 1; hcDAF-12 act: -1; hgDAF12 agonist: 5

Results for COc1ccc(CN2CCC(Cc3ccccc3)CC2)c(C)c1C ?
ssDAF12 agonist: -2; DAX1 inh-1: 0; hcDAF-12 act: -2; DAX1 inh-2: 4.3*; hgDAF12 agonist: 5

How did CCCOc1ccc(CN2CCOCC2)cc1OC do in these assays?
ssDAF12 agonist: -1; DAX1 inh-1: 0; hcDAF-12 act: -1; DAX1 inh-2: 5.3*; hgDAF12 agonist: -1

What do the screens show for `O=C(Nc1ccccn1)c1ccc(S(=O)(=O)N2CCCCC2)cc1`?
ssDAF12 agonist: 0; DAX1 inh-1: 3.8*; hcDAF-12 act: 2; DAX1 inh-2: 1; hgDAF12 agonist: 5

What do the screens show for `c1ccc(-c2nc(-c3cccnc3)n[nH]2)cc1`?
ssDAF12 agonist: -1; DAX1 inh-1: 0; hcDAF-12 act: 1; hgDAF12 agonist: 7

How did Clc1ccc([C@H]2OC[C@@]3(CNCC4CC4)CS[C@H](c4ccc(Cl)cc4)N23)cc1 do in these assays?
ssDAF12 agonist: -1; DAX1 inh-1: 1; hcDAF-12 act: -1; hgDAF12 agonist: 0

How did CC(C)C(NC(=O)CN1C(=O)c2ccccc2S1(=O)=O)C(C)C do in these assays?
ssDAF12 agonist: -1; DAX1 inh-1: 0; hcDAF-12 act: -1; DAX1 inh-2: 5.0*; hgDAF12 agonist: 2

How did O=C(NCc1csc(-c2cccs2)n1)c1cccc(Cl)c1 do in these assays?
ssDAF12 agonist: -2; DAX1 inh-1: 0; hcDAF-12 act: -2; DAX1 inh-2: 4.4*; hgDAF12 agonist: 0

What do the screens show for `Cc1nc2cc(C(=O)N3CCN(C(=O)C(C)(C)C)CC3)ccc2n1C1CCCC1`?
ssDAF12 agonist: -1; DAX1 inh-1: 0; hcDAF-12 act: -3; hgDAF12 agonist: -1

Results for CCOC(=O)N/N=C(\C)c1ccc(-n2cnnn2)cc1 ?
ssDAF12 agonist: 0; DAX1 inh-1: 1; hcDAF-12 act: 2; DAX1 inh-2: 0; hgDAF12 agonist: 13*

What do the screens show for `CCN(C(=O)C1CCCN1S(=O)(=O)c1cccnc1)c1ccccc1` (stereo unspecified)?
ssDAF12 agonist: -1; DAX1 inh-1: 1; hcDAF-12 act: 1; hgDAF12 agonist: -2

What do the screens show for `COc1ccc(CNC(=O)CSc2nc3c([nH]2)c(=O)n(C)c(=O)n3C)cc1`?
ssDAF12 agonist: -2; DAX1 inh-1: 0; hcDAF-12 act: -2; hgDAF12 agonist: -2

What do the screens show for `O=c1[nH]c(-c2ccccc2)cnc1-c1ccccc1`?
ssDAF12 agonist: 0; DAX1 inh-1: 2; hcDAF-12 act: 5; hgDAF12 agonist: 11*

How did CCOC(=O)c1ccc(N=Cc2nc(-c3ccccc3)oc2OC(C)=O)cc1 do in these assays?
ssDAF12 agonist: -1; DAX1 inh-1: 0; hcDAF-12 act: 0; DAX1 inh-2: 2; hgDAF12 agonist: 2

Results for O=C(NCc1ccc(C(=O)N2CCCN(Cc3ccccc3)CC2)cc1)c1cccc(Br)c1 ?
ssDAF12 agonist: -2; DAX1 inh-1: -2; hcDAF-12 act: -4; hgDAF12 agonist: -1

What do the screens show for `COC(=O)c1ccc2nc(-c3ccc(C)cc3)c(CC(C)(C)C)n2c1`?
ssDAF12 agonist: 1; DAX1 inh-1: 1; hcDAF-12 act: 0; hgDAF12 agonist: 4

How did Cc1cc(C)cc(N(CC(=O)NC2CCC(C)CC2)S(=O)(=O)c2ccc(C)c(C)c2)c1 (stereo unspecified) do in these assays?
ssDAF12 agonist: 0; DAX1 inh-1: 2; hcDAF-12 act: -1; hgDAF12 agonist: 5

What do the screens show for `O=C(O)c1cccc2c1C(=O)c1cc([N+](=O)[O-])cc([N+](=O)[O-])c1-2`?
ssDAF12 agonist: 0.9*; DAX1 inh-1: 0; hcDAF-12 act: 0; DAX1 inh-2: -2; hgDAF12 agonist: 0

How did COc1ccc(Nc2nc(-c3ccccc3)c3ccccc3n2)cc1 do in these assays?
ssDAF12 agonist: -1; DAX1 inh-1: 0; hcDAF-12 act: 2; DAX1 inh-2: 0; hgDAF12 agonist: 0

How did CN1C(=O)C(O)(CC(=O)/C=C/c2ccco2)c2cc(Br)ccc21 (stereo unspecified) do in these assays?
ssDAF12 agonist: 0; DAX1 inh-1: 1; hcDAF-12 act: 3; DAX1 inh-2: -1; hgDAF12 agonist: 4

Results for CCOC(=O)N1CCN(C(=O)Nc2ccc3nc(C)sc3c2)CC1 ?
ssDAF12 agonist: -1; DAX1 inh-1: 0; hcDAF-12 act: 1; DAX1 inh-2: 0; hgDAF12 agonist: -1

Results for CCCCCCc1c[nH]c2ccc(O)c(-c3ccccc3)c12 ?
ssDAF12 agonist: -1; DAX1 inh-1: 0; hcDAF-12 act: -2; hgDAF12 agonist: -2

Results for Cc1ccc(NC(=S)NC(=O)c2ccccc2)cc1NC(=S)NC(=O)c1ccccc1 ?
ssDAF12 agonist: -1; DAX1 inh-1: 1; hcDAF-12 act: 6.2*; DAX1 inh-2: 1; hgDAF12 agonist: 10

How did COc1ccc(-c2cc(C(=O)NCc3cccnc3)no2)cc1 do in these assays?
ssDAF12 agonist: -1; DAX1 inh-1: 0; hcDAF-12 act: -1; DAX1 inh-2: 0; hgDAF12 agonist: 7

How did C=CCN1C(=O)[C@@H](CC(=O)NCc2ccc(OC)c(OC)c2)[C@]2(C(=O)OCC)CCCCC/C=C/12 do in these assays?
ssDAF12 agonist: -1; DAX1 inh-1: 0; hcDAF-12 act: -1; hgDAF12 agonist: 1
